Source: PubChem BioAssay (NCATS)
Inconclusive results are not listed. Where a call stands in place of a potency, no number is given. Active and inactive are the calls of the source. Calls follow the shape of the dose curve; as a rule, active = well fitted cell-killing curve with a large enough effect; inconclusive = small, poorly fitted or top-dose-only effect; inactive = flat fitted curve, though single readings scatter.

Key:
[1] = Cell Viability - LYMP2-011 (AID 969); also: nearly all actives have a fitted effect of over 60% in size
Procedure, shortened: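 Cells seeded at 2500 per well rest 5 hr before compound addition, then incubate 24 hr at 37 C. CellTiter-Glo reagent is added for 30 min at room temperature before luminescence detection.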

[2] = Cell Viability - LYMP2-015 (AID 971); also: nearly all actives have a fitted effect of over 55% in size
Procedure, shortened: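 AC50 values reflect Hill-model fits of ATP-based luminescence (CellTiter-Glo) from a human lymphoblastoid line, 2500 cells/well, treated 24 hr at 37 C.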

[3] = Cell Viability - LYMP2-017 (AID 972); also: nearly all actives have a fitted effect of over 55% in size
Procedure, shortened: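 In this qHTS format, lymphoblastoid cells in complete medium receive test compound for a day at 37 C before ATP content is quantified by luciferase luminescence. Reported AC50 figures come from standard Hill-equation curve fitting.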

[4] = Cell Viability - LYMP2-019 (AID 973); also: nearly all actives have a fitted effect of over 55% in size
Procedure, shortened: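 AC50 values come from Hill-equation modelling of qHTS concentration-response curves, where viability is measured as luciferase-based ATP luminescence in the lymphoblastoid line after 24 hr compound exposure in complete culture medium.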

[5] = Cell Viability - LYMP2-021 (AID 974);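 also: compound exposure lasts 24 hours at 37 °C; nearly all actives have a fitted effect of over 55% in size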
Procedure, shortened: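 In qHTS format, compounds are tested against 2500 lymphoblastoid cells per well for 24 h; viable cell number is inferred from ATP-driven luciferase light, and Hill-equation fitting yields AC50 values.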

[6] = Cell Viability - LYMP2-025 (AID 976)
Procedure, shortened: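 Luminescent ATP readout after 24 hr treatment of a human lymphoblastoid line (LYMP2-025, 2500 cells/well, 37 C). Reagent developed 30 min at room temperature; AC50 fitted with the Hill equation.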

[7] = Cell Viability - LYMP2-002 (AID 977);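 also: compound exposure lasted 24 h at 37 °C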
Procedure, shortened: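 In this qHTS viability screen, 2500 human lymphoblastoid cells per well receive compound for 24 hr at 37 C, and luciferase-based ATP luminescence gives the viability signal. Tetraoctylammonium bromide serves as positive control.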

[8] = Cell Viability - LYMP2-006 (AID 978); also: nearly all actives have a fitted effect of over 60% in size
Procedure, shortened: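 Human lymphoblastoid cells (LYMP2-006), 2500/well in complete medium, were treated with compound for 24 hr at 37 C. Cellular ATP was read by CellTiter-Glo luminescence after 30 min, and AC50 values came from Hill-equation fits of concentration-response data.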

[9] = Cell Viability - LYMP2-007 (AID 979);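 also: cells exposed to compound for 24 h before reading; nearly all actives have a fitted effect of over 60% in size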
Procedure, shortened: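 Measured via luciferase-based ATP quantitation: lymphoblastoid cells, 24 hr compound exposure at 37 C, AC50 from Hill fits.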

[10] = Cell Viability - LYMP2-008 (AID 980); also: nearly all actives have a fitted effect of over 60% in size
Procedure, shortened: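 Measured: ATP-dependent luminescence, proportional to viable cell number, in human lymphoblastoid cells treated 24 hr with compound in complete culture medium. Values are AC50s from Hill-equation modelling of qHTS titrations.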

[11] = Cell Viability - LYMP2-010 (AID 981); also: nearly all actives have a fitted effect of over 55% in size
Procedure, shortened: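 This 24 hr viability screen uses LYMP2-010 lymphoblastoid cells, quantifies ATP via luciferase luminescence, and derives AC50 from Hill fits of qHTS concentration-response data.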

[12] = Cell Viability - LYMP2-014 (AID 983); also: nearly all actives have a fitted effect of over 50% in size
Procedure, shortened: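 Quantitative HTS in lymphoblastoid cells: 24 hr compound exposure, then CellTiter-Glo ATP luminescence. Positive control was tetraoctylammonium bromide, 6.4pM to 92 uM.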

[13] = Cell Viability - LYMP2-016 (AID 984); also: nearly all actives have a fitted effect of over 55% in size
Procedure, shortened: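 Human lymphoblastoid LYMP2-016 cells, 2500 per well, treated with compounds for 24 h at 37 C. Viability read as intracellular ATP by CellTiter-Glo luminescence after 30 min at room temperature; AC50 from Hill fits of concentration-response.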

[14] = Cell Viability - LYMP2-018 (AID 985); also: nearly all actives have a fitted effect of over 50% in size
Procedure, shortened: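 In this qHTS viability assay, cells are treated for 24 hr and cellular ATP is quantified by luciferase-based luminescence, with tetraoctylammonium bromide as positive control.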

[15] = Cell Viability - LYMP2-020 (AID 986); also: nearly all actives have a fitted effect of over 55% in size
Procedure, shortened: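 Cells at 2500 per well receive a 24 hr compound exposure at 37 C. Viability is measured as ATP-dependent luciferase luminescence, with AC50 modeled from qHTS concentration-response curves.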

[16] = Cell Viability - LYMP2-022 (AID 987); also: nearly all actives have a fitted effect of over 55% in size
Procedure, shortened: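 In this qHTS cytotoxicity screen, compound titrations were incubated 24 hr at 37 C with human lymphoblastoid cells in complete medium. Luciferase-based ATP luminescence provided the viability signal.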

[17] = Cell Viability - LYMP2-024 (AID 988); also: nearly all actives have a fitted effect of over 60% in size
Procedure, shortened: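 Cells at 2500 per well received compound for 24 hr after a 5 hr settling period. Viability was scored by CellTiter-Glo luminescence, with AC50 from Hill fits.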

[18] = Cell Viability - LYMP1-002 - Assay at 24 hr (AID 993)
Procedure, shortened: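 Viability was judged from intracellular ATP using a luciferase read-out, following a 24-hour compound incubation at 37 C of lymphoblastoid cells seeded at 2500 per well. Concentration-response data were fitted to the Hill equation for AC50.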
Potency is read from the fitted curve at half-maximal effect.

Compound	Potency [1]	Potency [2]	Potency [3]	Potency [4]	Potency [5]	Potency [6]	Potency [7]	Potency [8]	Potency [9]	Potency [10]	Potency [11]	Potency [12]	Potency [13]	Potency [14]	Potency [15]	Potency [16]	Potency [17]	Potency [18]
c1cc2ccc3cccc4ccc(c1)c2c34	inactive	inactive	inactive	inactive	inactive	inactive	inactive	inactive	inactive	inactive	inactive	inactive	inactive	inactive	inactive	inactive	inactive	inactive
CC(C)(O)C(=O)Nc1ccc([N+](=O)[O-])c(C(F)(F)F)c1	inactive	inactive	inactive	inactive	inactive	inactive	inactive	inactive	inactive	inactive	inactive	inactive	inactive	inactive	inactive	–	inactive	inactive
OCCCBr	inactive	inactive	inactive	inactive	inactive	inactive	inactive	inactive	inactive	inactive	inactive	inactive	inactive	inactive	inactive	inactive	inactive	inactive
CC(=O)[O][Hg][c]1ccccc1	1000 nM (active)	631 nM (active)	631 nM (active)	794 nM (active)	794 nM (active)	1260 nM (active)	1580 nM (active)	1580 nM (active)	1000 nM (active)	1260 nM (active)	398 nM (active)	1580 nM (active)	1000 nM (active)	631 nM (active)	794 nM (active)	501 nM (active)	501 nM (active)	3980 nM (active)
O=S(=O)(c1ccc(Cl)cc1)c1ccc(Cl)cc1	inactive	inactive	inactive	inactive	inactive	inactive	inactive	inactive	inactive	inactive	inactive	inactive	inactive	inactive	inactive	inactive	inactive	inactive
Nc1ccc(Sc2ccc(N)cc2)cc1	inactive	inactive	inactive	inactive	inactive	inactive	inactive	inactive	inactive	inactive	inactive	inactive	inactive	inactive	inactive	inactive	inactive	inactive
Nc1ccc(Cl)cc1	inactive	inactive	inactive	inactive	inactive	inactive	inactive	inactive	inactive	inactive	inactive	inactive	inactive	inactive	inactive	inactive	inactive	inactive
CCCCOC(=O)c1ccccc1C(=O)OCc1ccccc1	inactive	inactive	inactive	inactive	inactive	inactive	inactive	inactive	inactive	inactive	inactive	inactive	inactive	inactive	inactive	inactive	inactive	inactive
CN(C)NC(=O)CCC(=O)O	inactive	inactive	inactive	inactive	inactive	inactive	inactive	inactive	inactive	inactive	inactive	inactive	inactive	inactive	inactive	inactive	inactive	inactive
Nc1ccc([N+](=O)[O-])cc1	inactive	inactive	inactive	inactive	inactive	inactive	inactive	inactive	inactive	inactive	inactive	inactive	inactive	inactive	inactive	inactive	inactive	inactive
O=[N+]([O-])c1c(Cl)c(Cl)cc(Cl)c1Cl	inactive	inactive	inactive	inactive	inactive	inactive	inactive	inactive	inactive	inactive	inactive	inactive	inactive	inactive	inactive	inactive	inactive	inactive
CCOCCOC(C)=O	inactive	inactive	inactive	inactive	inactive	inactive	inactive	inactive	inactive	inactive	inactive	inactive	inactive	inactive	inactive	inactive	inactive	inactive
CCCCC(CC)COC(=O)c1ccccc1C(=O)OCC(CC)CCCC (centres undefined)	inactive	inactive	inactive	inactive	inactive	inactive	inactive	inactive	inactive	inactive	inactive	inactive	inactive	inactive	inactive	inactive	inactive	inactive
C1CCC(NC2CCCCC2)CC1	inactive	inactive	inactive	inactive	inactive	inactive	inactive	inactive	inactive	inactive	inactive	inactive	inactive	inactive	inactive	inactive	inactive	inactive
O=C(O)C(Cl)Cl	inactive	inactive	inactive	inactive	inactive	inactive	inactive	inactive	inactive	inactive	inactive	inactive	inactive	inactive	inactive	inactive	inactive	inactive
